# From PubChem
# AMA1-RON2 inh: disrupts binding of P. falciparum AMA1 to RON2; AlphaScreen AMA1-biotinylated RON2 peptide binding; Potency, µM (series often up to 58.2 µM), for the others: at the highest dose activity change, negative = inhibition, hits mostly inhibitors; actives 0.2% (n = 360,000); AID 720542;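 further: potency means the concentration at half of the fitted maximal effect; 0% = vehicle wells and -100% = peptide control; nearly all actives have a fitted effect of over 45% in size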
#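 AMA1 (3D7) with his tag at 25 nM final met compounds first, then biotinylated RON2 peptide at 25 nM; detection used donor plus acceptor beads, 10 µg/mL apiece, read by AlphaScreen after 30 min at room temperature.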
# Shiga inhibitor: Shiga toxin inhibition; Vero cells, Shiga toxin protein synthesis inhibition reporter; inhibition, % at 38.7 µM; actives 9.2% (n = 290,000); in the data active means inhibition mostly above about 28%, no sharp cut-off; inactive means mostly below about 43%; further: 0% is about no effect
# Pf growth 96h: P. falciparum growth inhibition at 96 hours | P. falciparum luciferase reporter growth, 96 h | Potency, µM (doses to about 28.7 µM), inactives show at the top dose activity change, negative = inhibition, hits mostly inhibitors | actives 6.9% (n = 320,000); further: potency means the concentration at half of the fitted maximal effect; on the % scale 0 is the no-effect control and ±100 the full control effect
#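 Erythrocytes infected with luciferase-expressing P. falciparum were dispensed at 2% hematocrit and 0.05% parasitemia (final), then incubated with compounds 96 hours at 37 C in 5% CO2. Luminescence after detection reagent addition reported growth.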
# Pf growth 48h: inhibits P. falciparum growth in the first generation, 48 h; actives 5.9% (n = 310,000); P. falciparum luciferase growth in erythrocytes, 48 h; Potency, µM (series often up to 28.7 µM), for inactives: top-dose activity change, negative = inhibition, actives largely listed as inhibitors; further: potency means the concentration at half of the fitted maximal effect; on the % scale 0 is the no-effect control and ±100 the full control effect
#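 Growth was read as firefly luciferase luminescence after a 48 h, 37 C, 5% CO2 exposure of compounds to reporter-bearing P. falciparum cultures (0.1% parasitemia, 2% hematocrit final) in Albumax-supplemented RPMI 1640.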
# SARS PLP yeast: blocks SARS-CoV papain-like protease in a yeast assay. Potency, µM (highest dose often 32.9 µM), inactives show top-dose activity, positive = growth rescue, actives largely listed as activators. actives 0.19% (n = 330,000). S. cerevisiae expressing SARS-CoV PLpro, growth rescue; calls by dose curve; further: potency means the concentration at half of the fitted maximal effect; 0% is about no effect; nearly all actives have a fitted effect of over 55% in size
# Cycloheximide cs: counter-screen for Shiga toxin inhibitors: cycloheximide protein synthesis inhibition; cell reporter, cycloheximide protein synthesis inhibition counterscreen; max response, %; actives 12% (n = 300,000); AID 2314; in the data active means max response mostly above about 13%, no sharp cut-off; inactive means mostly below about 14%; further: read at 38.3 µM for the half of the compounds with a filed dose; 0% is about no effect
# Active calls of the source: *; i = inactive; ? = inconclusive; nt = not tested or not shown. An excerpt weighted towards active compounds, which were near 19% of everything screened. Unless noted, the call rests on the fitted dose curve; in most records, active means well fitted curve in the direction sought with a large enough effect; inconclusive means small, poorly fitted or top-dose-only effect, or another doubt; inactive means no such curve, though single readings can be large; an effect the other way counts as inactive or inconclusive.
SMILES,AMA1-RON2 inh,Shiga inhibitor,Pf growth 96h,Pf growth 48h,SARS PLP yeast,Cycloheximide cs
CCCC(=O)NC(c1ccc(Cl)cc1Cl)c1ccc2cccnc2c1O (stereo not given),82.5%,31.2,17.0%,?,?,-2.2
CCOCCCNC(=O)c1ccc(N2CCCC2)c(NS(=O)(=O)c2ccc(C)cc2)c1,-9.8%,12.5,28.2%,10.4%,-0.5%,10.6
Cc1ccc2c(C)c(C(=O)N3CCN(c4cnccn4)CC3)oc2c1C,-11.7%,66.0,?,?,-10.4%,10.3
CCC(=O)Nc1cc2nn(-c3ccc(C)cc3)nc2cc1C,0.6%,109.0*,?,i,0.9%,44.1*
C=CCNC(=O)c1onc(CSc2cccc(C)c2)c1C(=O)O,-2.3%,-5.9,31.6%,47.6%,-5.6%,-3.0
Cc1onc(-c2ccccc2)c1CNC(=O)Nc1ccc(C(F)(F)F)cc1,3.6%,-2.0,4.15µM*,6.57µM*,-1.5%,10.5
CCC(=O)c1ccc(N2CCN(C(=O)c3ccc(Br)cc3)CC2)c(F)c1,4.3%,-7.6,0.0%,5.8%,28.2%,5.2
CCN1CCCC1CNCc1cccc(OC)c1OCc1ccccc1 (stereo not given),-4.4%,-5.1,11.7µM*,-26.4%,17.7%,2.7
CCc1cccc(NC(=O)CN(C)C2=NS(=O)(=O)c3ccccc32)c1,6.1%,nt,11.7µM*,?,2.4%,nt
Cc1ccc(S(=O)(=O)Nc2cc(C(=O)NCCN3CCCC3)ccc2N2CCCCC2)cc1,-0.8%,-17.3,nt,11.7µM*,7.9%,-3.7
O=C(CSc1ccc(S(=O)(=O)N2CCCC2)cn1)Nc1ccc([N+](=O)[O-])cc1C(F)(F)F,-24.3%,nt,nt,nt,nt,nt
COc1ccc(N(CC(=O)Nc2cccc(SC)c2)S(C)(=O)=O)cc1,-2.7%,49.4*,?,15.0%,0.4%,22.5*
COc1ccc(C(=O)NC(=S)Nc2ccc(Cc3ccncc3)cc2)cc1,15.0%,6.2,198.3%,?,12.1%,1.3
Cc1cc(C(=O)CN2C(=O)NC3(CCCCC3)C2=O)c(C)n1C,4.9%,44.8*,41.3%,23.6%,1.1%,38.5*
Cc1ccc(CN2CCN(Cc3ccccc3)CC2)cc1,-4.0%,12.2,122.4%,-0.3%,0.6%,-1.3
CN(C)c1ccc2c3c(ccc(N(C)C)c13)C(=O)OC2,-3.4%,-3.3,-4.4%,-8.1%,2.9%,13.9
COc1ccc(Cc2nnc(N/N=C/c3ccc(Br)cc3)[nH]c2=O)cc1OC,8.3%,15.3,?,1.1%,-0.9%,-2.2
COc1ccc2c(c1OC)C(=O)N1c3ccccc3C(=O)N(c3ccccc3F)C21 (stereo not given),0.0%,-17.2,11.7µM*,10.4µM*,-9.9%,-5.7
C=CCn1c(C)nc2c(cnn2-c2ccccc2)c1=O,5.0%,18.7,-23.5%,0.0%,?,14.4*
Cc1ccc(S(=O)(=O)N2CCCC2C(=O)Nc2nc3ccccc3s2)cc1 (stereo not given),-9.7%,7.3,?,?,-14.2%,14.4*
CCCc1nn(C)c2c(=O)[nH]c(-c3cc(S(=O)(=O)Nc4ccc(NC(C)=O)cc4)ccc3OCC)nc12,13.7%,-19.1,11.7µM*,9.28µM*,-0.2%,-2.4
O=C(NN1C(=O)c2ccccc2C1=O)c1ccc2c(c1)C(=O)N(CC1CCCO1)C2=O (stereo not given),-6.1%,44.4*,62.4%,45.3%,-5.3%,19.3*
O=C(NC1CCN(Cc2ccccc2)CC1)c1ccc(Cn2c(=S)[nH]c3ccc(N4CCOCC4)cc3c2=O)cc1,45.6%,54.8*,33.0%,?,-0.3%,32.3*
CCc1ccccc1NC(=O)/C(=C/c1ccco1)c1ccccc1,-20.2%,-3.6,1.85µM*,nt,-19.9%,8.4
Cc1ccc(C(=O)Nc2ccc(C(=O)N3CCCCC3)cc2)cc1,-11.3%,25.0,12.4%,-2.1%,0.0%,26.6*
SMILES,AMA1-RON2 inh,Shiga inhibitor,Pf growth 96h,Pf growth 48h,SARS PLP yeast,Cycloheximide cs
O=C(COC(=O)Cc1ccc(Cl)cc1)Nc1ccc2[nH]c(=O)[nH]c2c1,12.7%,nt,53.3%,43.1%,1.1%,nt
CN(C)NC(=O)c1ccsc1NC(=O)c1ccc(S(=O)(=O)N2CCCC2)cc1,38.9%,-10.9,5.22µM*,11.7µM*,-2.7%,1.1
Cc1ccc(-n2c(CSc3nc(C)cc(C)n3)nnc2SCC(=O)N2CCCC2)cc1,1.6%,-22.1,?,-29.4%,-5.6%,0.3
COc1ccc(CN(C)CC2CCCN(CCc3ccccc3C)C2)cc1O (stereo not given),-3.0%,11.1,?,5.86µM*,-10.2%,-2.6
COc1ccc(CCc2nnc(NS(C)(=O)=O)s2)cc1,0.4%,-1.4,-28.9%,0.0%,0.2%,-1.6
O=C(NCc1csc(-c2cccs2)n1)c1ccsc1,-6.6%,55.5*,45.5%,71.4%,-1.3%,22.3*
COc1cccc(C(NC(C)=O)c2nc(-c3cccc4cccnc34)cs2)c1 (stereo not given),2.5%,nt,nt,nt,nt,nt
